# Reference: ChEMBL document CHEMBL3988442, “University of Dundee, Small-Polar-MMV Screening Library” (2021)
# For some assays here: Entries with a potency or affinity are not part of this list.
# Assays:
# Design in all cases: scale not given: direction of the effect not stated beside the values
# [1] = biological target: Protein translocase subunit SecA (Escherichia coli (strain K12)) (UniProt P10408); assay: Assay to Identify E. coli SecA ATPase Inhibitors; assay type: functional; settings: 30 µM
# Protein translocase subunit SecA (Escherichia coli (strain K12)), sequence (P10408 whole entry): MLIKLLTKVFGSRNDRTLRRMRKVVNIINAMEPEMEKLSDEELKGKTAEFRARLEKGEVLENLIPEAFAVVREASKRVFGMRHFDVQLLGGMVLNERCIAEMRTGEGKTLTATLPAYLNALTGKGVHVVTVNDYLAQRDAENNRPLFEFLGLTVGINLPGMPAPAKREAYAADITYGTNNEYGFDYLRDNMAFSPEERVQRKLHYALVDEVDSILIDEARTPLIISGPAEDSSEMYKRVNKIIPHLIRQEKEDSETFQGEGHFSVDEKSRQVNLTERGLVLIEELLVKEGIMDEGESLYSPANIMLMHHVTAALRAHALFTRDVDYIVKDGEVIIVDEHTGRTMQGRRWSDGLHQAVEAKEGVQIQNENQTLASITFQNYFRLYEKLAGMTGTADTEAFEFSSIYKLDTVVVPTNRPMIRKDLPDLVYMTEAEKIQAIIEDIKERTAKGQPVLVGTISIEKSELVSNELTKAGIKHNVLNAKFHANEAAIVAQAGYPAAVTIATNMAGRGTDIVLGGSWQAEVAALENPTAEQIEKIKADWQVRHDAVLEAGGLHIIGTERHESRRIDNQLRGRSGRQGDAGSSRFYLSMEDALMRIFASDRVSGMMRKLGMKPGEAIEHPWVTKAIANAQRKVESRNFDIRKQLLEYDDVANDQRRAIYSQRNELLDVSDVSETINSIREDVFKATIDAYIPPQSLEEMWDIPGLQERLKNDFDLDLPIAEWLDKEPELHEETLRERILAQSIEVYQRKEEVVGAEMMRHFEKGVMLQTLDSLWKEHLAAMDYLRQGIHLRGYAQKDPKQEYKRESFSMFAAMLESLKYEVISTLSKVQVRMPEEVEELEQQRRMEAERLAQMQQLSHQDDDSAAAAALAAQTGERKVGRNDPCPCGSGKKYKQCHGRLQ
# [2] = biological target: T1, Ubiquitin-activating enzyme e1, putative (Leishmania donovani (strain BPK282A1)) (UniProt E9BSI1); assay: Leishmania donovani Ubiquitin Activating Enzyme (LdE1); assay type: functional; settings: 30 µM
# T1 sequence (whole entry): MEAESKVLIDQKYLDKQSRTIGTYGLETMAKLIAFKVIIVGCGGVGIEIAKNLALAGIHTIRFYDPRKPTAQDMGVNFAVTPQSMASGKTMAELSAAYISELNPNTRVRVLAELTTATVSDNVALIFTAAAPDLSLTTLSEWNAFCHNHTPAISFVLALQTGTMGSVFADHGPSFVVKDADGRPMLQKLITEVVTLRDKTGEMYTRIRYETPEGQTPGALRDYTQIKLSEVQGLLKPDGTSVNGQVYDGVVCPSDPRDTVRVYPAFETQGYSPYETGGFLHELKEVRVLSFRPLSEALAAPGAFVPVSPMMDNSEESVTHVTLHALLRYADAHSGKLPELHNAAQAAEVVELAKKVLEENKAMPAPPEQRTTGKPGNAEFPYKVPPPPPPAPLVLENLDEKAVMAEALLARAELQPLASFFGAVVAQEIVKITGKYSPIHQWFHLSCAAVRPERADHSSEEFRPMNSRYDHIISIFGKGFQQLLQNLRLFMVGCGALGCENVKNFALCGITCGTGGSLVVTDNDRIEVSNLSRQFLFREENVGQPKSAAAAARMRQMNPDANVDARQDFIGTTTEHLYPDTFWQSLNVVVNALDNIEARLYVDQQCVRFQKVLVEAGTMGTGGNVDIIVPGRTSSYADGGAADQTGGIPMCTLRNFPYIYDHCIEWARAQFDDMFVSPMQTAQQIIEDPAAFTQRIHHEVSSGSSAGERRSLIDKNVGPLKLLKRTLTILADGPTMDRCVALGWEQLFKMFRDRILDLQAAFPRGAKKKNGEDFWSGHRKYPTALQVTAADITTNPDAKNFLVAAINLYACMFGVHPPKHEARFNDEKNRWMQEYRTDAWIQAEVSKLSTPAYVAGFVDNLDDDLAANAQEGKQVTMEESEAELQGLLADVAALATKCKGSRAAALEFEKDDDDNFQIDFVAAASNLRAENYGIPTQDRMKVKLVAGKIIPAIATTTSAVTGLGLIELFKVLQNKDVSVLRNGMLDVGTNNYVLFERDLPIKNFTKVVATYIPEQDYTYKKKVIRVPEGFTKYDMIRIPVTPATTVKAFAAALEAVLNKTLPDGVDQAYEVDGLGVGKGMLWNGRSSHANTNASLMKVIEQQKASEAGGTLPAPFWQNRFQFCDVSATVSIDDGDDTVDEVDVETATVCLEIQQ
# [3] = biological target: AMP-activated protein kinase, AMPK (Homo sapiens) (UniProt P54646+O43741+P54619+Q9UGJ0+Q9Y478+Q13131+Q9UGI9); assay: AMP-dependent Kinase enzyme assay. An in vitro enzyme assay that detects ADP turnover that is directly proportional to AMPK activity. This uses naive AMPK that is activated during the assay with MK-8722; assay type: functional; settings: 30 µM
# [4] = biological target: Sialic acid-binding Ig-like lectin 9 (Homo sapiens) (UniProt Q9Y336); assay: Hs-Siglec9 ALPHAscreen SOP 20170721; settings: 10 µM
# Sialic acid-binding Ig-like lectin 9 (Homo sapiens), sequence (Q9Y336 whole entry): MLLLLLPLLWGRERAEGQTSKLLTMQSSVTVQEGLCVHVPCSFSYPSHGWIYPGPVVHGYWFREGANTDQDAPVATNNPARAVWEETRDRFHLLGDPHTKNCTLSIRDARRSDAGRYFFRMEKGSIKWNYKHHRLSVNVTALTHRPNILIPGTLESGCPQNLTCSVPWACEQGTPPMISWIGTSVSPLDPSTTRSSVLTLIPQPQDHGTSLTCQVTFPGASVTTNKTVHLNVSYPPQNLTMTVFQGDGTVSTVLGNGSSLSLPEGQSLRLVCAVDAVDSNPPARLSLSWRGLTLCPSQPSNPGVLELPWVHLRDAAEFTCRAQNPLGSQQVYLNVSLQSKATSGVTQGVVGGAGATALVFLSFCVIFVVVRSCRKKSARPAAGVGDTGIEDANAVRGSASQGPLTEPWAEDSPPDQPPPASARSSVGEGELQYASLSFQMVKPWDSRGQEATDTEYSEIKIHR
# Trypanosoma cruzi = assay: Trypanosoma cruzi phosphomannomutase and mannose-1-phosphate guanylyltransferase assay; assay type: functional; settings: 10 µM
# [5] = biological target: T2, Arginase-2, mitochondrial (Homo sapiens) (UniProt P78540); assay: in vitro enzyme assay to detect the production of urea directly proportional to the activity of Arginase II; assay type: functional; settings: 33.3 µM; also: in the data most compounds retested in dose-response had high values
# T2 sequence (whole entry): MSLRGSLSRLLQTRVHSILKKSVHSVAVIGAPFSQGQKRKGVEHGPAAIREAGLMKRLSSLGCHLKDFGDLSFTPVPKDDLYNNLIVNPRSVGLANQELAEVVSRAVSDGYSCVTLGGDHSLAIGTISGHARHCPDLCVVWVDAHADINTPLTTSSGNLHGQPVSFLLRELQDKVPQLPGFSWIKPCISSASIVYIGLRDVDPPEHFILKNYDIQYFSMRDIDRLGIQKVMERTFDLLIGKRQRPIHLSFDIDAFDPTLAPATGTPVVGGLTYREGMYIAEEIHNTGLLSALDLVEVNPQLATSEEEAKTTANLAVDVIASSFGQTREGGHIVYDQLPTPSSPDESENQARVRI
# [6] = biological target: T3, Proteasome subunit beta (Trypanosoma cruzi) (UniProt O96673); assay: Trypanosoma cruzi proteasome chymotrypsin-like activity (TcProtChymo) assay.; also: in the data most compounds retested in dose-response had high values; assay type: functional; settings: 9.37 µM
# T3 sequence (whole entry): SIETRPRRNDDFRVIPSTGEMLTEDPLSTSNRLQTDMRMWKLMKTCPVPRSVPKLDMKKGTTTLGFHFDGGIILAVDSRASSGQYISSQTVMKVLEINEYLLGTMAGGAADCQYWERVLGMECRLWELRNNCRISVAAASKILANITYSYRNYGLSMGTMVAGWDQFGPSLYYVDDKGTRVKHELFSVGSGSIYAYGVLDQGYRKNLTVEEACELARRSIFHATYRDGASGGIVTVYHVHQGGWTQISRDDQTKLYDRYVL
# Homo sapiens = species: Homo sapiens; assay: To identify inhibition of the IFN signalling (Jak-Stat) pathway via expression of an eGFP reporter gene under the control of an IFN-stimulated response element (ISRE) containing MxA promoter.; assay type: functional; settings: 30 µM
# [7] = biological target: T4, Tyrosyl-tRNA synthetase, putative (Trypanosoma cruzi (strain CL Brener)) (UniProt Q4DSP6); assay: Trypanosoma cruzi tyrosyl tRNA synthetase (TcYRS) _High Tyrosine SOP; assay type: functional; settings: 30 µM; also: in the data most compounds retested in dose-response had high values
# T4 sequence (whole entry): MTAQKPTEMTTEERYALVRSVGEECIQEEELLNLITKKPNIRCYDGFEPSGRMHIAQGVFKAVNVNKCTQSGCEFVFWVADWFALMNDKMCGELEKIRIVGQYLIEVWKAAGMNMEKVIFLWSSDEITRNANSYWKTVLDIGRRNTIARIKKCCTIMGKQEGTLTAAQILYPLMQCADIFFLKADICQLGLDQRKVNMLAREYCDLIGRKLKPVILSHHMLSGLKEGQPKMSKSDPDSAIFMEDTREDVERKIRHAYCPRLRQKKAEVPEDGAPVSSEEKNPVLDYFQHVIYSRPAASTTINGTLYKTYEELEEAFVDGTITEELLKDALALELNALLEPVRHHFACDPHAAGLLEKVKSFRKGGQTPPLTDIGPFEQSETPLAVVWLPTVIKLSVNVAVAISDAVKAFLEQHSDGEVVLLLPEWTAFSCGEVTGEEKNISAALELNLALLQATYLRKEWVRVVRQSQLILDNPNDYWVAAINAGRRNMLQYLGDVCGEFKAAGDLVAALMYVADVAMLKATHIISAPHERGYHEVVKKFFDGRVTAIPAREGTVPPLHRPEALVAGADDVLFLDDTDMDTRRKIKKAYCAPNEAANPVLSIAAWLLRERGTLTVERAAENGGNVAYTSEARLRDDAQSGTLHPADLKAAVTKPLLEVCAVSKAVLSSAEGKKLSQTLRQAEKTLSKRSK
# [8] = biological target: T4, Tyrosyl-tRNA synthetase, putative (Trypanosoma cruzi (strain CL Brener)); assay: Trypanosoma cruzi tyrosyl tRNA synthetase (TcYRS) SOP; assay type: functional; settings: 30 µM
# [9] = biological target: Chromo domain-containing protein 1 (Saccharomyces cerevisiae (strain ATCC 204508 / S288c) (Baker's yeast)) (UniProt P32657); assay: ScCHD-1 Enzyme Inhibition Assay; assay type: functional; settings: 30 µM; also: in the data most compounds retested in dose-response had high values
# Chromo domain-containing protein 1 (Saccharomyces cerevisiae (strain ATCC 204508 / S288c) (Baker's yeast)), sequence (P32657 whole entry, the tested form may be a part): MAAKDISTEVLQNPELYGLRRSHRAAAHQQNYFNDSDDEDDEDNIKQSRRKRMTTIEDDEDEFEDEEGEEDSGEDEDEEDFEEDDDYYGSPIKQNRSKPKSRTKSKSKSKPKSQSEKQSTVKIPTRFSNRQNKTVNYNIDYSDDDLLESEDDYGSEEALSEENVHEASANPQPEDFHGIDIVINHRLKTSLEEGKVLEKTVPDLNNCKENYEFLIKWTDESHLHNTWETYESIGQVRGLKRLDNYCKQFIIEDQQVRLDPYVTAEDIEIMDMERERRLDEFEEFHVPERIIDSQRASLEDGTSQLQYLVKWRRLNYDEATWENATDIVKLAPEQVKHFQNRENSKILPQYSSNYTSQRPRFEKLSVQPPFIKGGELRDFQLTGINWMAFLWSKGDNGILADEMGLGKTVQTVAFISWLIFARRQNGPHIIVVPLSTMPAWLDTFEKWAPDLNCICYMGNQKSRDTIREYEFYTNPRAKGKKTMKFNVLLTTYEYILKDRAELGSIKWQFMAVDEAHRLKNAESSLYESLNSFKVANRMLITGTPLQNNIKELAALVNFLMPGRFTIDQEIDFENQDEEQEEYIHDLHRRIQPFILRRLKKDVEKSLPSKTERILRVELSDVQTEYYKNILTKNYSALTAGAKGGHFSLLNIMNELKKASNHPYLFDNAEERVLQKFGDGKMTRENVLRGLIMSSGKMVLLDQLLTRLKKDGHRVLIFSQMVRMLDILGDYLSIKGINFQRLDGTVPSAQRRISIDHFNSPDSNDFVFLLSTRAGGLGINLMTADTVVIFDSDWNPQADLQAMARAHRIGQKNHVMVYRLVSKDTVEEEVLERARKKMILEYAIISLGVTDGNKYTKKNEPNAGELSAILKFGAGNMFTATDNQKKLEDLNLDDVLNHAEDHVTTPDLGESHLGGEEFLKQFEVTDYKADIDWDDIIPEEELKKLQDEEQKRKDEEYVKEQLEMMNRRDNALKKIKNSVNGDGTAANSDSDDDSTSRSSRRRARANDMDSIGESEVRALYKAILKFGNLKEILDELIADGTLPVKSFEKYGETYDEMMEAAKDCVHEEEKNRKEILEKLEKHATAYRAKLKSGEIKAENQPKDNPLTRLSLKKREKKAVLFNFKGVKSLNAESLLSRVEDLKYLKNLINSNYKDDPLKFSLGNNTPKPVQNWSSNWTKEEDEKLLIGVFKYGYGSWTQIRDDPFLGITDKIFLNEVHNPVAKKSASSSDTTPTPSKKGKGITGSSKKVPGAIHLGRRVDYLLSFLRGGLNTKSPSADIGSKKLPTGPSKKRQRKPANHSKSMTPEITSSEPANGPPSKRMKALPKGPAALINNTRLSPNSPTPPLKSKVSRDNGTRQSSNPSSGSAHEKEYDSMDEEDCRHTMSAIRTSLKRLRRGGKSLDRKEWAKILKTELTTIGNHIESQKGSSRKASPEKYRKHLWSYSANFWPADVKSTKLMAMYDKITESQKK
compound,measurement,setting,value
O=C([C@@H]1COC[C@H]2CN(C3CCOCC3)C[C@H]21)N1CCCCO1,Percent Effect,[1],0.287%
same,Percent Effect,[2],13.3%
same,Percent Effect,[3],-0.78%
same,Percent Effect,[4],-8.11%
same,Percent Effect,Trypanosoma cruzi,0.386%
same,Percent Effect,[5],-46.4%
same,Percent Effect,[6],6.67%
same,Percent Effect,Homo sapiens,7.44%
same,Percent Effect,[7],2.08%
same,Percent Effect,[8],20%
same,Percent Effect,[9],-6.62%
COCC1CCCN(C(=O)c2cc(Cn3ccc4ccccc43)[nH]n2)C1 (centres undefined),Percent Effect,[1],-5.5%
same,Percent Effect,[2],-7.79%
same,Percent Effect,[3],0.36%
same,Percent Effect,[4],11.2%
same,Percent Effect,Trypanosoma cruzi,8.75%
same,Percent Effect,[5],-81.4%
same,Percent Effect,[6],-0.666%
same,Percent Effect,Homo sapiens,-41.3%
same,Percent Effect,[7],14%
same,Percent Effect,[8],18.5%
same,Percent Effect,[9],127%
O=C(c1ccc[nH]1)N1CCN(CC2CCOc3ccccc3C2)CC1 (centres undefined),Percent Effect,[1],-7.81%
same,Percent Effect,[2],1.39%
same,Percent Effect,[3],-3.67%
same,Percent Effect,[4],14.8%
same,Percent Effect,Trypanosoma cruzi,1.07%
same,Percent Effect,[5],-1.77%
same,Percent Effect,[6],4.04%
same,Percent Effect,Homo sapiens,-2.27%
same,Percent Effect,[7],3.16%
same,Percent Effect,[8],-7.69%
same,Percent Effect,[9],-1%
O=C1CC[C@H]2[C@H](CCN2C(=O)C2CCCO2)N1CCN1CCCC1 (some centres undefined),Percent Effect,[1],1.49%
same,Percent Effect,[2],1.33%
same,Percent Effect,[3],6.35%
same,Percent Effect,[4],-1.83%
same,Percent Effect,Trypanosoma cruzi,0.393%
same,Percent Effect,[5],-3.7%
same,Percent Effect,[6],10.7%
same,Percent Effect,Homo sapiens,-5.66%
same,Percent Effect,[7],2.12%
same,Percent Effect,[8],0%
same,Percent Effect,[9],-4.01%
